Some test systems named below: SR leukemia; RPMI-8226 leukemia; OVCAR-8 ovarian; OVCAR-5 ovarian; OVCAR-4 ovarian; SK-OV-3 ovarian; IGROV1 ovarian; OVCAR-3 ovarian; HS 578T breast; NCI/ADR-RES ovarian; T-47D breast; BT-549 breast; MDA-MB-435 melanoma; SW-620 colon; MCF7 breast; HCT-116 colon; HCC-2998 colon; KM12 colon.
Common to all, as to assay: NCI-60 one-dose screen, 48 h (100 = growth as untreated, 0 = no growth, -100 = all killed)
Holding throughout (conditions): 10 µM unless noted

Each structure is given as a SMILES string. The panel holds about 83,000 compounds, 20% with a hit somewhere; the sample as a whole holds those more often.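 96-well plates, one dose, 48 hours. Percent growth reported; active if below 10.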 A number with no mark means an inactive call. Activity calls are given as the source filed them.

Consider `O=C(N/N=C/c1ccccc1O)c1ccncc1`, for which the growth in the test on SR leukemia is 49.4%; in the test with RPMI-8226 leukemia it was 53.9%; in the test on OVCAR-8 ovarian it was 52.3%; in the test on OVCAR-5 ovarian, 71.1%; in the test on OVCAR-4 ovarian it was 48.9%; with SK-OV-3 ovarian it was 63.1%. The growth with IGROV1 ovarian was 53.8%; with OVCAR-3 ovarian, 18.2%; in the test on HS 578T breast, 94.3%; in the test on NCI/ADR-RES ovarian it was 38.1%; in the test on T-47D breast, 33.6%; in the test with BT-549 breast, 57%. The growth is 82.5% in the test on MDA-MB-435 melanoma; 66.1% with SW-620 colon; 23.1% with MCF7 breast; 48.7% in the test with HCT-116 colon; 64.5% in the test with HCC-2998 colon.
As to `COc1cccc(-c2nc3sccn3c2-c2ccnc(NCCN3CCCN(C)S3(=O)=O)n2)c1`, the growth in the test on SR leukemia is 66.7%; in the test with RPMI-8226 leukemia, 103%; with OVCAR-8 ovarian, 98.6%; in the test with OVCAR-5 ovarian it was 102%; in the test on OVCAR-4 ovarian, 78%; in the test with SK-OV-3 ovarian it was 62.4%. For the same compound, the growth with IGROV1 ovarian is 72.7%; in the test with OVCAR-3 ovarian, 91.2%; in the test on HS 578T breast, 97.5%; in the test on NCI/ADR-RES ovarian, 84.9%; with T-47D breast it was 72.4%; in the test with BT-549 breast it was 100%. Moreover, the growth in the test on MDA-MB-435 melanoma is 57.7%; with SW-620 colon, 131%; in the test on MCF7 breast it was 106%; with HCT-116 colon, 78.1%; with HCC-2998 colon, 114%.
As to `O=C(CCl)N1c2ccccc2Oc2ccc3ccccc3c21`, the growth with SR leukemia was 9.32% (active); with RPMI-8226 leukemia, -24.7% (active); in the test on OVCAR-8 ovarian, -35.5% (active); with OVCAR-5 ovarian it was 22.4%; in the test on OVCAR-4 ovarian, 20.7%; with SK-OV-3 ovarian it was 30.7%. Moreover, the growth is -70.2% (active) in the test with IGROV1 ovarian; -95.1% (active) in the test with OVCAR-3 ovarian; -12.6% (active) in the test on HS 578T breast; -11.9% (active) in the test with NCI/ADR-RES ovarian; -62.5% (active) with T-47D breast; -67.3% (active) in the test with BT-549 breast. Besides, the growth in the test on MDA-MB-435 melanoma is -22.4% (active); in the test with SW-620 colon, -81.2% (active); in the test with MCF7 breast it was 10.4%; in the test with HCT-116 colon, -98.8% (active); in the test with HCC-2998 colon, 103%; in the test on KM12 colon it was 17.3%.
In the case of `CNC(=O)c1c(NC(=O)c2ccc(C(C)C)cc2)sc2c1CCC(=O)C2`, the growth with SR leukemia is 2.8% (active); in the test with RPMI-8226 leukemia, -26.2% (active); in the test on OVCAR-8 ovarian, 11%; in the test with OVCAR-5 ovarian it was -45.9% (active); in the test with OVCAR-4 ovarian, -74.3% (active); with SK-OV-3 ovarian, -3.87% (active). Also, the growth with IGROV1 ovarian was -52.7% (active); in the test with OVCAR-3 ovarian it was -10.8% (active); with HS 578T breast, 19.1%; in the test on NCI/ADR-RES ovarian, -7.01% (active); in the test with T-47D breast, -36.6% (active); with BT-549 breast, -11.2% (active). Further, the growth in the test on MDA-MB-435 melanoma is 9.66% (active); with SW-620 colon, -35.5% (active); in the test with MCF7 breast it was 0.569% (active); with HCT-116 colon, -31.2% (active); with HCC-2998 colon it was -55.3% (active); in the test with KM12 colon, -17.9% (active).
As to `COc1cc(C2CC(c3ccccc3)=NN2C=O)ccc1Oc1ccnc2cc(Cl)ccc12` (stereo not drawn), the growth was 50.4% in the test with SR leukemia; 32.1% with RPMI-8226 leukemia; 38.7% in the test on OVCAR-8 ovarian; 84.2% with OVCAR-5 ovarian; 35% in the test on OVCAR-4 ovarian; 86.6% with SK-OV-3 ovarian. The growth with IGROV1 ovarian is 80.1%; in the test on OVCAR-3 ovarian, 69.9%; in the test on HS 578T breast it was 76.2%; in the test on NCI/ADR-RES ovarian, 22.9%; in the test with T-47D breast, 33.6%; with BT-549 breast, 46%. Moreover, the growth in the test on MDA-MB-435 melanoma was 36%; with SW-620 colon, 87.9%; in the test on MCF7 breast, 50.5%; in the test with HCT-116 colon, 54.7%; with HCC-2998 colon, 87.4%.
For `OCCN(CCO)c1ccc2ccccc2c1`, the growth is 104% in the test with SR leukemia; 110% with RPMI-8226 leukemia; 104% with OVCAR-8 ovarian; 98.8% with OVCAR-5 ovarian; 104% in the test on OVCAR-4 ovarian; 98.3% with SK-OV-3 ovarian. The growth in the test on IGROV1 ovarian was 93.7%; in the test with OVCAR-3 ovarian it was 103%; in the test with HS 578T breast, 105%; in the test with NCI/ADR-RES ovarian, 98.7%; in the test with T-47D breast, 96.6%; in the test on BT-549 breast it was 101%. Also, the growth with MDA-MB-435 melanoma is 104%; with SW-620 colon, 105%; in the test on MCF7 breast it was 93.3%; with HCT-116 colon, 89.3%; in the test on HCC-2998 colon, 108%; in the test on KM12 colon it was 99.9%.
In the case of `O=C(Nc1ccncc1)C(=O)c1cn(S(=O)(=O)c2cccc(Cl)c2F)c2ccccc12`, the growth was 20% with SR leukemia; 50.2% in the test on RPMI-8226 leukemia; 82.1% with OVCAR-8 ovarian; 101% in the test with OVCAR-5 ovarian; 65.4% in the test on OVCAR-4 ovarian; 97.3% in the test with SK-OV-3 ovarian. In addition, the growth in the test on IGROV1 ovarian is 70.9%; in the test with OVCAR-3 ovarian, 74.7%; with HS 578T breast it was 84.7%; in the test with NCI/ADR-RES ovarian it was 59.3%; in the test with T-47D breast, 74.2%; in the test on BT-549 breast, 62.1%. Besides, the growth is 8.25% (active) in the test with MDA-MB-435 melanoma; 59.6% in the test on SW-620 colon; 35.2% in the test on MCF7 breast; 31.3% with HCT-116 colon; 66.4% in the test with HCC-2998 colon.
Turning to `CS(=O)(=O)c1ccc(C(=O)N/N=C/c2ccc3c(c2)OCO3)cc1`, the growth in the test on SR leukemia was 110%; in the test on RPMI-8226 leukemia, 102%; with OVCAR-8 ovarian, 93.8%; in the test with OVCAR-5 ovarian, 116%; with OVCAR-4 ovarian, 109%; in the test on SK-OV-3 ovarian, 107%. Besides, the growth in the test on IGROV1 ovarian is 113%; in the test on OVCAR-3 ovarian, 99.4%; in the test with HS 578T breast it was 100%; in the test with NCI/ADR-RES ovarian, 110%; with T-47D breast it was 97.3%; in the test on BT-549 breast it was 109%. The growth was 102% in the test with MDA-MB-435 melanoma; 105% in the test on SW-620 colon; 95% in the test on MCF7 breast; 98.1% with HCT-116 colon; 93% in the test with HCC-2998 colon; 95.9% in the test with KM12 colon.
Turning to `CCSc1cnnc2ccccc12`, the growth is 94.2% in the test on SR leukemia; 111% in the test on RPMI-8226 leukemia; 104% in the test on OVCAR-8 ovarian; 103% with OVCAR-5 ovarian; 103% in the test with OVCAR-4 ovarian; 109% with SK-OV-3 ovarian. Besides, the growth was 128% with IGROV1 ovarian; 121% in the test with OVCAR-3 ovarian; 117% in the test with HS 578T breast; 104% in the test with NCI/ADR-RES ovarian; 107% with T-47D breast; 116% in the test on BT-549 breast. In addition, the growth in the test on MDA-MB-435 melanoma is 105%; in the test on SW-620 colon, 113%; with MCF7 breast it was 108%; with HCT-116 colon, 106%; in the test on HCC-2998 colon it was 101%; with KM12 colon it was 113%.

The values above are taken from PubChem BioAssay (NCI).
